Screens from PubChem BioAssay.
G9a inh – blocks human histone lysine methyltransferase G9a. AID 504332. Potency, µM (series often up to 102 µM), for the others: at the top dose activity, negative = inhibition, hits mostly inhibitors. G9a H3K9 monomethylation, AlphaScreen, 2 h. hit rate 8.8% among 350,000. Q96KQ7; also: % is scaled to controls: 0 for no effect and ±100 for the full control effect; nearly all actives have a fitted effect of over 75% in size
Target sequence (Q96KQ7 913-1193 limits assumed): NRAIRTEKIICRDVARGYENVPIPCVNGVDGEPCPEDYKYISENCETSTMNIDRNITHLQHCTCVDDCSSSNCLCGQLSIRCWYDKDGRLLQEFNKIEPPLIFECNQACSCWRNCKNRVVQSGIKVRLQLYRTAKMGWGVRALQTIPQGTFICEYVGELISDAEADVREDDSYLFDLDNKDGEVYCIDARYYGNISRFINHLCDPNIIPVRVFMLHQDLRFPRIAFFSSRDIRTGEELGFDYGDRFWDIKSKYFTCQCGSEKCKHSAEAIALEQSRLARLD
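G9a (20 nM) preincubated 15 min RT with compounds, then 500 nM biotinylated H3K9 peptide and 20 uM SAM added; 2 h RT reaction. Monomethyl-H3K9 product detected by AlphaScreen with anti-H3K9me1 antibody, streptavidin donor and anti-rabbit IgG acceptor beads.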
JMJD2A Tudor – blocks the human JMJD2A Tudor domain; Potency, µM (series often up to 114 µM), for inactives: at the highest dose activity change, negative = inhibition, actives largely listed as inhibitors; hit rate 4.4% among 390,000; AlphaScreen JMJD2A-Tudor / H3K4me3 peptide binding; also: % is scaled to controls: 0 for no effect and ±100 for the full control effect; nearly all actives have a fitted effect of over 50% in size
BAZ2B block – inhibitors of human BAZ2B bromodomain | AID 504333 | Q9UIF8 | hit rate 4.4% among 360,000 | Potency, µM (top dose mostly 114 µM), for the others: at the top dose activity change, negative = inhibition, hits mostly inhibitors | AlphaScreen BAZ2B-H3K14Ac peptide displacement; also: % is scaled to controls: 0 for no effect and ±100 for the full control effect; nearly all actives have a fitted effect of over 60% in size
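BAZ2B 50 nM plus b-H3(5-23)K14Ac 50 nM, PBS pH 7.4/0.01% Tween-20, 30 min RT; compound added (max 110 uM), 30 min RT; streptavidin donor/Ni-chelate acceptor beads 10 ug/mL final, 20 min dark; AlphaScreen read.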
HP1b chromo inh – inhibitors of HP1-beta chromodomain binding to methylated histone tails; P83916; AlphaScreen HP1-beta / biotin-H3K9me3 peptide binding; Potency, µM (doses to about 114 µM), for the others: at the highest dose activity change, negative = inhibition, hits mostly inhibitors; hit rate 0.56% among 390,000; AID 540317; also: nearly all actives have a fitted effect of over 70% in size
Target sequence (P83916 whole entry, looked up): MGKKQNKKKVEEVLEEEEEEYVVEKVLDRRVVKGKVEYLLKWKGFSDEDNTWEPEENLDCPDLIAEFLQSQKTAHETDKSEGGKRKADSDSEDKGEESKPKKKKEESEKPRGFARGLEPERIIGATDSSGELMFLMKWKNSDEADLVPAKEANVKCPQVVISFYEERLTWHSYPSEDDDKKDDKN
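HP1-beta protein (50 nM final) preincubated 30 min at room temperature with biotinylated H3(1-18)K9me3 peptide (50 nM) in PBS pH 7.4, 0.01% Tween-20, then compound added for 30 min. AlphaScreen streptavidin donor/nickel chelate acceptor beads (10 ug/mL final), 30 min dark, luminescence read.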
GLS inh – inhibitors of human glutaminase (GLS) | Potency, µM (series often up to 45.5 µM), for inactives: at the top dose activity change, negative = inhibition, actives largely listed as inhibitors | GLS enzymatic activity, qHTS titration | O94925 | hit rate 0.21% among 410,000; also: % is scaled to controls: 0 for no effect and ±100 for the full control effect
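Coupled fluorescence readout: glutamate oxidase/HRP/Amplex Red detect glutamate formed by hKGA from L-glutamine (1 mM solution added). Buffer 45 mM KH2PO4 pH 8.2, 0.02% Tween-20; reads at t0 and 30 min RT.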
An asterisk follows results filed as active; ? = inconclusive; · = no result given; [ ] = dose if it differs, or a comment. Hits are enriched below; roughly 10% of the tested compounds scored in any of these assays. Calls follow the shape of the dose curve; as a rule, active = well fitted curve in the direction sought with a large enough effect; inconclusive = small, poorly fitted or top-dose-only effect, or another doubt; inactive = no such curve, though single readings can be large; an effect the other way counts as inactive or inconclusive. Potency is read from the fitted curve at half-maximal effect.

SMILES | G9a inh | JMJD2A Tudor | BAZ2B block | HP1b chromo inh | GLS inh
O=C1CC(N2CCCCCC2)C(=O)N1c1ccc(F)cc1 (stereo not given) | 11.2µM* | -4.8% | -17.8% | 34.6% | -7.2%
CCCOC(=O)c1c(-c2ccc(C)cc2C)csc1NC(=O)C1C2CCC(O2)C1C(=O)O (stereo not given) | 12.6µM* | 70.8µM* | -5.9% | ? | 6.6%
CCN(CC)C(=O)c1sc(NC(=O)c2ccoc2C)c(C(=O)OC)c1C | 12.6µM* | -28.7% | 0.5% | ? | -13.5%
CCOc1ccccc1CN(CCc1ccc2c(c1)OCO2)Cc1cccc(OC)c1OC | 2.51µM* | 4.47µM* | 50.1µM* | ? | 2.0%
C[N+](C)(C)CCCN(Cc1ccc2c(c1)OCO2)C(=O)NC1CCCCC1 | 50.1µM* | ? | -29.6% | 4.2% | -3.7%
O=C(CSc1ncccn1)NN=C1CCCCCC1 | 17.3% | 8.3% | -4.3% | 21.1% | 4.8%
COc1ccc(C(=O)CN2CCN(c3cc(C)nc4ccccc34)CC2)cc1 | 12.6µM* | -17.4% | -11.8% | 36.6% | 1.1%
C#CCOCCOCCOCCNc1nc(N2CCN(C(=O)[C@H](CCCCN)n3cc(CN)nn3)CC2)nc(N2CCN(C(=O)[C@H](CCC(=O)O)n3cc([C@@H](N)CCSC)nn3)CC2)n1 | · | 89.1µM* | · | 6.0% | -6.9%
CCc1ccc(Nc2nnc(SCC(=O)Nc3cccc(S(=O)(=O)NC4=NCCCCC4)c3)s2)cc1 | 6.31µM* | -32.1% | -29.9% | 9.1% | 8.7%
CCOc1ccc(NS(=O)(=O)c2ccc3[nH]c4c(c3c2)CCCC4)cc1 | ? | ? | ? | ? | 54.3%
O=C(O)c1cccc(N/N=C/C2=C(Cl)c3cc(Cl)ccc3SC2)c1 | 50.1µM* | 56.2µM* | 50.1µM* | -4.9% | 13.5%
c1ccc2[nH]c(CSc3nc4ccccc4s3)nc2c1 | -32.0% | -7.6% | -17.1% | 46.0% | 16.5%
c1ccc(-c2nc3ccccc3[nH]2)nc1 | -11.4% | ? | -7.0% | 21.8% | -1.1%
Cc1ccc(N2C(=O)CS(=O)(=O)C23C(=O)N(Cc2ccccc2F)c2ccccc23)cc1Cl (stereo not given) | -37.1%[59 µM] | -6.5% | -10.9% | 21.8% | 3.4%
Cc1cc(-c2n[nH]c(=S)n2/N=C/c2cccc(O)c2)n[nH]1 | 2.24µM* | 3.16µM* | -20.3% | ? | ?
O=C(CCCN=C1NS(=O)(=O)c2ccccc21)OCc1ccccc1 | 44.7µM* | -2.1% | 2.2% | 24.9% | -2.6%
CC(C(=O)Nc1ccccc1C(=O)N1CCOCC1)N(c1ccccc1)S(C)(=O)=O (stereo not given) | -3.8%[59 µM] | 39.8µM* | 0.0% | ? | 23.9%
CC(=O)C1=C(O)C(=O)N(CCc2ccccc2)C1c1ccccc1[N+](=O)[O-] (stereo not given) | 1.0%[59 µM] | 7.0% | 3.6% | -5.8% | -11.2%
COc1ccc(Br)cc1CNC(=O)C1CCCCN1S(=O)(=O)c1ccc(F)cc1 (stereo not given) | -3.3%[59 µM] | -29.9% | 1.3% | 20.5% | -0.1%
O=C1NCC2=C1C(c1ccc(Br)cc1)Nc1ccccc1N2 (stereo not given) | 44.7µM* | -30.6% | -2.5% | 17.1% | -0.6%
CC(=O)Oc1ccccc1Cn1c(C)c(C(=O)N(C)Cc2ccc(F)cc2)sc1=O | · | · | · | · | 1.2%
COc1cc(/C=N/Nc2ccc(F)cc2F)cc(OC)c1O | 1.58µM* | 79.4µM* | ? | ? | 18.7%
C=CCN1C(=O)/C(=C/c2ccc(O)cc2)S/C1=N/c1nccs1 | 9.1%[59 µM] | -20.9% | -37.0% | 3.6% | -8.5%
Cc1[nH]c2ccccc2c1CN1CCC(Cc2ccccc2)CC1 | 14.1µM* | 0.794µM* | 44.7µM* | ? | -2.0%
COc1ccc(NS(=O)(=O)c2ccc3[nH]c4c(c3c2)CCCC4)c(OC)c1 | 10µM* | ? | ? | -31.5% | -7.9%
SMILES | G9a inh | JMJD2A Tudor | BAZ2B block | HP1b chromo inh | GLS inh
COc1cccc(CNC(=O)CCc2nnc3n(C)c(=O)c4sccc4n23)c1 | -3.7%[59 µM] | -2.0% | 7.0% | 25.1% | -10.4%
Clc1cccc(OCCn2ccnc2)c1 | · | -10.2% | -4.0% | 30.1% | 6.3%
Cc1nnc2ccc(-c3ccc(NC(=O)c4ccco4)cc3)nn12 | 35.5µM* | -4.6% | -19.9% | 14.5% | -8.4%
Cc1cccc(CC(=O)NCCc2csc(-c3ccc(C(F)(F)F)cc3)n2)c1 | 3.2%[59 µM] | 0.6% | 5.6% | 29.1%[57 µM] | 5.7%
CCOC(=O)c1c(C)[nH]c(N=Nc2ccc(C)cc2C)c1C | 44.7µM* | 50.1µM* | 14.1µM* | 22.4µM* | 2.5%
CC(/C=C/c1ccco1)=N\NC(=O)c1cc(C)[nH]n1 | 50.1µM* | -26.1% | -9.3% | 13.8% | 8.0%
O=C(CCn1c(=O)oc2ccccc21)Nc1ccccc1 | 35.5µM* | -15.8% | 3.5% | 9.1% | 5.5%
O=c1ccc(-c2n[nH]c(=S)n2-c2ccc(F)c(Cl)c2)n[nH]1 | 3.16µM* | 35.5µM* | ? | 15.8% | 0.0%
COC(=O)COc1cc(C)cc2oc(=O)c(CC(=O)OC)c(C)c12 | 9.3%[59 µM] | -8.0% | -3.8% | 11.8% | 4.9%
COc1ccc(CCNCC(O)COc2ccc(OC)cc2C(C)(C)C)cc1 (stereo not given) | 44.7µM* | 3.55µM* | 70.8µM* | ? | -23.4%
CC1(C)Cc2ccccc2C2CC(O)C(=O)N21 (stereo not given) | 22.4µM* | 89.1µM* | -29.6% | -13.3% | 0.5%
CCOC(=O)CCC(NC(=O)CCCCC(=O)NC(CCC(=O)OCC)C(=O)OCC)C(=O)OCC (stereo not given) | 1.6%[59 µM] | -1.5% | -0.8% | 13.7% | 3.9%
O=C(CCc1nnc2ccc(NCc3ccco3)nn12)N1CCN(c2ccccc2F)CC1 | · | ? | 70.8µM* | 30.1% | 8.4%
Cc1cc(C)cc(NC(=O)CCc2c(C)nn(-c3ccc(N4CCOCC4)nn3)c2C)c1 | 5.9%[59 µM] | -22.9% | -15.5% | 53.3% | 0.7%
O=c1[nH]c2ccc(NCc3ccc(-c4ccc(Cl)cc4)o3)cc2[nH]1 | -30.2%[59 µM] | -14.6% | ? | 25.3% | 1.6%
Cc1cc(C(F)(F)F)nn1-c1nc(-c2ccccc2)cc(C(F)(F)F)n1 | 63.7%[59 µM] | 24.6% | 56.5% | 58.5% | 0.6%
O=c1[nH]c(-c2ccccn2)nc2ccccc12 | 18.7% | 56.2µM* | 44.7µM* | 39.9% | 2.2%
CCc1ccc2[nH]c(=O)c(CN(CCCN3CCOCC3)C(=O)Nc3cccc(Cl)c3)cc2c1 | 50.1µM* | ? | ? | 15.4% | 1.4%
COc1ccccc1CC(=O)NCc1ccc2c(c1)OCO2 | -12.2%[12.7 µM] | -18.0% | -8.2% | 25.7% | -8.3%
